Compounds with a hit are over-represented: about 14% of the library has one in this group of screens.
HCV inhibitor: blocks hepatitis C virus | Potency, µM (top dose mostly 41.8 µM), without a hit: at the highest dose activity change, negative = inhibition, most hits filed as inhibitors | Huh7.5.1 HCVcc-Cre infection, luciferase reporter, 44 h | actives 3.4% (n = 340,000); also: potency is read from the fitted curve at half-maximal effect
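Cells seeded at 1,000/well and cultured 4 h, then compounds added followed by HCVcc-Cre virus (~0.5 moi). After 44 h further culture, luciferase substrate was added, plates held 15 min at room temperature, and luminescence read for 15 sec.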
Pf growth 48h: P. falciparum growth inhibition at 48 hours (one generation); P. falciparum luciferase growth in erythrocytes, 48 h; actives 5.9% (n = 310,000); AID 504832; Potency, µM (highest dose often 28.7 µM), inactives show at the top dose activity change, negative = inhibition, actives largely listed as inhibitors; also: potency is read from the fitted curve at half-maximal effect
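Parasite viability was followed by luminescence of a genomically integrated firefly luciferase. Cultures held 0.1% parasitemia at 2% hematocrit (final), incubated under 5% CO2 at 37 C.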
MARV entry inh: blocks Marburg virus binding to or entry into cells; Marburg virus pseudotyped entry inhibition, cell reporter; Potency, µM (series often up to 37.8 µM), for the others: top-dose activity change, negative = inhibition, hits mostly inhibitors; actives 1.8% (n = 300,000); AID 540276; calls by dose curve; tested in HEK293 cells; also: potency is read from the fitted curve at half-maximal effect
HCMV inh: human cytomegalovirus inhibition | actives 4.5% (n = 410,000) | HFF cells, HCMV-luciferase reporter, 72 h; stronger effect = lower value | activity change, negative = inhibition, % at 57.5 µM; in the data active = activity change below about -60%; inconclusive = no clear call, values can overlap the other calls; inactive = above about -39%
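Cell-based, HFFs, 1000 cells/well, 16 h 37C; cpds in DMSO + HCMV-luc, MOI 1 PFU/cell; 72 h 37C; OneGlo luminescence after 5 min RT; norm. to buffer vs Salinomycin 10uM.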
Pf growth 96h: inhibits malaria parasite growth, 96 h | P. falciparum luciferase reporter growth, 96 h | Potency, µM (highest dose often 28.7 µM), inactives show at the top dose activity change, negative = inhibition, most hits filed as inhibitors | actives 6.9% (n = 320,000) | AID 504834; also: potency is read from the fitted curve at half-maximal effect
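Compounds incubated with erythrocytes infected by luciferase-expressing P. falciparum (2% hematocrit, 0.05% parasitemia final) for 96 hours, 37 C in 5% CO2. Growth inhibition scored as decreased luciferase luminescence.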
LASV entry inh: Lassa virus entry inhibition. actives 1.2% (n = 300,000). Potency, µM (series often up to 37.9 µM), for the others: at the highest dose activity change, negative = inhibition, actives largely listed as inhibitors. Lassa virus pseudotype entry inhibition, cell reporter; calls by dose curve; tested in HEK293 cells; also: potency is read from the fitted curve at half-maximal effect; nearly all actives have a fitted effect of over 50% in size
Numbers without * were called inactive; ? = inconclusive; . = no result given; [ ] = another dose, or the depositor's remark. Unless noted, calls follow the shape of the dose curve; as a rule, active = well fitted inhibition curve with a large enough effect; inconclusive = small, poorly fitted or top-dose-only effect, or another doubt; inactive = no such curve, though single readings can be large or run the other way. % is scaled to controls: 0 for no effect and ±100 for the full control effect.

SMILES	HCV inhibitor	Pf growth 48h	MARV entry inh	HCMV inh	Pf growth 96h	LASV entry inh
Cc1ccccc1C1=NCC(=O)N(CC(=O)N2CCCCC2)c2sc(C)c(C)c21	7%	?	?	-15	13µM*	?
COC(=O)C1=C(C)N(Cc2ccccc2)C(=NCC2CC2)NC1c1cccc(C(F)(F)F)c1 (stereo not drawn)	.	.	11%[14.2 µM]	.	.	.
CCCCCNC(=O)C(c1cc2ccccc2o1)n1c(=O)c(-c2cc3ccccc3[nH]2)nc2ccccc21 (stereo not drawn)	.	.	.	38	.	.
CC(=O)Nc1ccc(S(=O)(=O)N2c3ccccc3NC(=O)CC2C)c(Cl)c1 (stereo not drawn)	14%	2.1µM*	-3%[46.1 µM]	29	0%	-3%
COc1ccc(N2CCCC2=O)cc1S(=O)(=O)N1CCOCC1	.	.	.	35	.	.
CCN(c1ccccc1)S(=O)(=O)c1ccc(C(=O)Nc2nnc(C3CC3)o2)cc1	?	9.3µM*	?	-69*	?	?
Cc1cc(NC(=O)CSc2nnnn2-c2ccc(C(C)C)cc2)no1	2%	19%	-22%[46.1 µM]	-7	?	?
COc1ccc(C(=O)Nc2ccccc2N2CCOCC2)cc1S(=O)(=O)N1CCOCC1	2%	5.9µM*	.	-24	1.9µM*	.
Cc1ccc(CNC(=O)C2CCCN(S(=O)(=O)c3c(C)noc3/C=C/N(C)C)C2)cc1 (stereo not drawn)	-5%	13µM*	.	-18	?	.
Cc1ccc(S(=O)(=O)NCCc2cccs2)cc1	0%	?	.	-34	-7%	.
NC(=O)c1cc(S(=O)(=O)NCc2ccccc2)cs1	-3%	16%	.	-11	53%	18%[46.1 µM]
COC(=O)c1cc2sc(Cl)cc2n1Cc1nc(-c2ccccc2C)oc1C	.	.	-26%[46.1 µM]	3	.	.
CCOC(=O)NC(=O)CSc1nc2ccccc2[nH]1	15%	18%	0%[46.1 µM]	-19	-1%	-1%[46.1 µM]
COc1c(OC(C)=O)ccc(/C=C/c2ccc3cccc(OC)c3n2)c1[N+](=O)[O-]	?	?	?	34	?	-18%
CCNC(=O)C1CCCN(Cc2ccc(OCc3ccccc3)cc2)CC1 (stereo not drawn)	.	.	.	-64*	.	.
Cc1ccc(NC(=O)CSc2nc3ccccc3nc2N2CCOCC2)c(C)c1	?	-25%	.	-71*	?	.
O=C(CSCc1ccc([N+](=O)[O-])cc1)NC1CC1	10%	-3%	-19%	?	13µM*	-1%
CCN(CC)CC(=O)Nc1ccc(Oc2ccc(NC(=O)CN(CC)CC)cc2)cc1	?	?	4µM*	-40	3%	-27%
O=C(N/N=C/c1cn(-c2ccccc2)nc1-c1ccc(F)cc1)c1ccc(Br)o1	?	8.3µM*	?	-31	?	?
CC(C)c1ccc2oc(-c3ccc(NC(=O)c4ncn[nH]4)cc3)nc2c1	8%	?	-1%	-19	1.7µM*	-6%
CC(=O)N1CCN(C2=NC(=O)C(=C3CCCCC3)S2)CC1	-10%	?	?	35	-19%	21%
CCOc1ccccc1C(=O)NC1CCN(Cc2nnnn2C2CCCC2)CC1	4%	?	-16%	-3	13µM*	0%
Cc1ccc2nc(Nc3nc(-c4ccccc4)cc(=O)[nH]3)nc(C)c2c1	?	?	?	-67*	?	-10%
O=C(/C=C/c1cccc([N+](=O)[O-])c1)Nc1ccccn1	-15%	69%	.	15	?	.
CCN(CC)C(=O)CSc1nnc2nnc3cc(OC)ccc3n12	-14%	-23%	-7%[46.1 µM]	?	-30%	-1%
SMILES	HCV inhibitor	Pf growth 48h	MARV entry inh	HCMV inh	Pf growth 96h	LASV entry inh
CN1CCN(CC#Cc2ccccc2)CC1CCO (stereo not drawn)	15%	1%	26%	20	4.1µM*	-22%
O=C(NCc1cccs1)c1ccc(Cl)c(S(=O)(=O)N2CCOCC2)c1	.	.	.	-3	.	.
COc1ccc(N(CC(=O)N/N=C/c2cccs2)S(=O)(=O)c2ccccc2)cc1	?	0%	-12%[46.1 µM]	-67*	3%	?
CC(C)c1nc(CNC(=O)c2ccc(OC3CCN(Cc4ccccn4)CC3)cc2)cs1	-28%	-25%	?	?	-36%	-14%[46.1 µM]
Cn1c(=O)c2c(nc(SCCOc3ccc4ccc(=O)oc4c3)n2C)n(C)c1=O	-21%	9%	4%	.	13µM*	.
CCN(c1ccc(C)cc1C)S(=O)(=O)c1nnc(NC(=O)C(C)(C)C)s1	41%	10µM*	?	33	?	?
CSc1nc(NCc2ccccc2)c2c3c(sc2n1)CN(C)CC3	-29%	13µM*	18%	20	?	30%
c1cncc(CNc2nc(-c3cccnc3)nc3ccccc23)c1	22µM*	?	-4%[46.1 µM]	-12	?	?
CCCCN(C)CCNC(=O)c1cc2c(-c3ccccc3F)nn(C)c2s1	?	?	?	29	-6%	?
C/C=C/c1cccc(-c2nc(C(=O)N3CCOCC3)cc3c2[C@H](CCO)N(C(=O)NC(C)C)C3)c1	.	.	.	-15	.	.
CC(C)N(Cc1ccccc1)C(=O)CN1C(=O)COc2ccc(S(=O)(=O)N3CCCCCC3)cc21	?	0.83µM*	-21%[46.1 µM]	-81*	6%	-27%[46.1 µM]
CCN(CC)c1nc(C#N)cc(-c2ccc(OC)cc2)n1	7.1µM*	13µM*	?	-20	7.4µM*	?
COC(=O)c1ccccc1NC(=S)NC(NC(=O)c1ccco1)C(Cl)(Cl)Cl (stereo not drawn)	20%	36%	-14%	2	102%	15%
O=C(OCc1ccccc1Cl)c1ccc(-c2nnn(Cc3ccc(F)cc3)n2)cc1	.	.	?	0	.	4%[46.1 µM]
Cc1cscc1-c1ccc(C(=O)Nc2c(C)cccc2C)o1	.	.	.	-31	.	.
Cc1c(N=Nc2c(-c3ccc([N+](=O)[O-])cc3)[nH]n(C(N)=S)c2=O)cccc1[N+](=O)[O-]	8.9µM*	2%	2.8µM*	-96*	?	?
Cn1c(NC(=O)c2ccc(F)cc2)c(-c2ccccn2)c(=O)c2ccccc21	-2%	12%	.	3	29%	.
N#CC(C#N)=C1C=CC=CN1/C(=C\c1ccco1)C(=O)c1ccc(Cl)cc1	?	?	?	-97*	?	?
O=C(NCCCCc1ccccc1)c1cccc(NC(=O)C2CCCC2)c1	8.9µM*	.	.	-14	.	-22%[46.1 µM]
CN1/C(=C\C(=O)Nc2cccc(Cl)c2)C(C)(C)c2ccccc21	32µM*	?	?	?	?	-27%[46.1 µM]
COC(=O)c1ccc(C2C(C#N)=C(C)NC3=C2C(=O)CC(C)(C)C3)cc1 (stereo not drawn)	-7%	8%	-8%	26	9.3µM*	-6%
COc1cccc(NC(=O)CN(C)C(=O)CC(C)c2ccccc2)c1 (stereo not drawn)	-5%	-2%	3%[46.1 µM]	-16	?	11%[46.1 µM]

Screening results deposited in PubChem BioAssay by National Center for Advancing Translational Sciences (NCATS).
